Data on 17 compounds can be found in PubChem BioAssay (NCATS).

SMILES strings stand for the structures. Records with an inconclusive call do not appear. Entries that show only a call come without a potency. The source made the active and inactive calls. Calls come from the whole dose curve; as a rule, active = well fitted inhibition curve with a large enough effect; inconclusive = small, poorly fitted or top-dose-only effect; inactive = flat fitted curve, though single readings scatter.

For the assay, the target named is Glutathione peroxidase 1 (Homo sapiens) (UniProt P07203). In words: Primary qHTS Assay for Inhibitors of Recombinant Selenoprotein Glutathione Peroxidase 1 (GPX1) (AID 1845191). Note: nearly all actives have a fitted effect of over 65% in size. To be noted: recombinant GPX1, GR-coupled NADPH fluorescence, 15 min; series mostly up to 48.8 µM. Summed up: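 GR-coupled readout: NADPH consumption tracked by fluorescence, ex 340/em 450 nm, at t=0 and after 15 min at RT. Final mix 10 nM GPX1, 1 mM GSH, 0.5 mM CHP, 0.5 mM NADPH, 100 nM GR, 0.01% BSA, following 30 min enzyme–compound preincubation.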
Chain of Glutathione peroxidase 1 (Homo sapiens) (P07203 whole entry, looked up): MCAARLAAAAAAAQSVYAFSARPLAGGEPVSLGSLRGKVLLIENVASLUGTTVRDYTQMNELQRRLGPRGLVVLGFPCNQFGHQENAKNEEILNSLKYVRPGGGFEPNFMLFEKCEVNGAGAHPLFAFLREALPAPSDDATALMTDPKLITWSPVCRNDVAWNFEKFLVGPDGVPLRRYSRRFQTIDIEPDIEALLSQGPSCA
(In qHTS, concentration-response curves come from the screen itself.)
As for `Nc1nc(=O)n([C@H]2C[C@H](O)[C@@H](CO)O2)cc1F`, the Potency result is “inactive”.

For the compound `C[C@H]1[C@@H](OC(=O)CCC(=O)O)O[C@@H]2O[C@@]3(C)CC[C@@H]4[C@H](C)CC[C@@H]1[C@@]24OO3`, the Potency result was “inactive”.

As to `COc1ccc(Nc2nccc(NCCO)n2)cc1`, the Potency result was “inactive”.

For the compound `COc1ccc(C=Cc2cc(OC)c(OC)c(OC)c2)cc1NC(=O)[C@H](N)CO`, the Potency result is “inactive”.

In the case of `CCn1c(=O)c2c(nc(C=Cc3ccc(OC)c(OC)c3)n2C)n(CC)c1=O`, the Potency result is “inactive”.

As for `Nc1cccc2c1C(=O)N(C1CCC(=O)NC1=O)C2=O` (configuration not stated), the Potency result is “inactive”.

`N#Cc1c(NC(=O)c2cccc3ccccc23)sc2c1CCCC2`: the Potency result is “inactive”.

For `C[C@@H]1CC[C@@]2(OC1)OC1CC3C4CC=C5CC(O)CCC5(C)C4CCC3(C)C1[C@@H]2C` (some centres not stated), the Potency entry is “inactive”.

For `Cc1cnc(NC(=O)Nc2cc(Br)c(C)cc2OC[C@@H]2CNCCO2)cn1`, the Potency entry was “inactive”.

As for `O=C(CCCCCCC(=O)Nc1cccnc1)NO`, the Potency result was “inactive”.

Consider `CCCCCCCN(CC)CCCC(O)c1ccc(NS(C)(=O)=O)cc1` (configuration not stated), for which the Potency entry is “inactive”.

As for `Oc1ccc(-c2ccc(-c3cc(Nc4cccc(CNC5CC5)c4)n[nH]3)cc2)c(O)c1`, the Potency entry is “inactive”.

With `CCCCCCCCCCCCCCCC(=O)OC[C@@H](NC(=O)C(Cl)Cl)[C@H](O)c1ccc([N+](=O)[O-])cc1`, the Potency result was “inactive”.

`Cc1ncc(-c2ccnc(Nc3ccc(S(C)(=O)=O)cc3)n2)n1C(C)C`: the Potency result was “inactive”.

As to `CN(C)CCN1C(=O)c2cccc3cc(N)cc(c23)C1=O`, the Potency entry was “inactive”.

Consider `Nc1ccn(C2CO[C@H](CO)O2)c(=O)n1` (some centres not stated), for which the Potency entry is “inactive”.

On to `Nc1nc2c(c(=O)[nH]1)N(C=O)[C@H](CNc1ccc(C(=O)N[C@@H](CCC(=O)O)C(=O)O)cc1)CN2`, for which the Potency entry is “inactive”.
